Compound activity as filed in PubChem BioAssay.
MITF inhib = blocks MITF activity; TRPM1 promoter luciferase, luminescence, 24 h; inhibition, % (concentration not given with the values); 37,000 tested, 0.28% active; AID 2240; in the data active = inhibition above about 85%; inconclusive = no clear call, values can overlap the other calls; inactive = below about 68%;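 also: human melanocyte line stably carrying TRPM1 promoter luciferase reporter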
PD-1 reversal = activators reversing PD-1 mediated T-cell inhibition. activation, % (concentration not given with the values). primary human CD4 T cells, PD-L1 beads, CellTiter-Glo 96 h. 29,000 tested, under 10 active; call rule not given here
Shh pathway inh = blocks Sonic Hedgehog signaling; Shh-LIGHT2 Gli-luciferase reporter, 30 h; inhibition, % (no concentration beside the values); 22,000 tested, 2.1% active; AID 2313;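 active = mean inhibition across valid replicates above about 65%, limit read from the data; inconclusive = mean under the limit, yet half or more replicates past it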;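 also: pathway switched on by Shh-conditioned medium diluted 1 in 25 in low serum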
NOMO-1 viab = STK33 inhibitor candidate reducing NOMO-1 cell viability; NOMO-1 AML viability, CellTiter-Glo luminescence, 72 h; inhibition, % (concentration not given with the values); 37,000 tested, 7.5% active; in the data active = inhibition above about 80%; inconclusive = no clear call, values can overlap the other calls
Each line names hits and unclear results; the compound was inactive in the other large screens. Rows were chosen to be rich in hits. Some 7.9% of all compounds tested hit in one or more screens of this group.

COc1cc(C2OC[C@@H]3[C@@H](c4cc(OC)c(O)c(OC)c4)OC[C@H]23)cc(OC)c1O (stereo partly specified)	none
Cc1noc(C)c1NC(=O)Nc1ccc2c(c1)CC(=O)N([C@H](C)CO)C[C@@H](C)[C@@H](CN(C)Cc1ccc(C(=O)Nc3ccccc3N)cc1)O2	none (no result: Shh pathway inh)
N#CCC(c1ccccc1)c1ccccc1	none (no result: Shh pathway inh)
COc1cccc(NC(=O)CN(c2cc(Cl)c(Cl)cc2Cl)S(C)(=O)=O)c1	none (no result: Shh pathway inh)
C/C=C(/C)C(=O)O[C@@H]1c2cc(OC)c(OC)cc2-c2c(ccc(OC)c2OC)C[C@H]2C(=O)OC[C@H]12	NOMO-1 viab 117
O=C(CSc1nc(-c2ccc(Cl)cc2)cc(C(F)(F)F)n1)c1cccc([N+](=O)[O-])c1	none (no result: PD-1 reversal, Shh pathway inh)
O=C(CN1C(=O)c2ccccc2C1=O)c1ccc(C(F)(F)F)cc1	none
NC(=O)CSc1oc(-c2ccc(F)cc2)nc1S(=O)(=O)c1ccc(Cl)cc1	none (no result: Shh pathway inh)
C=CCN1C(=O)C(O)(CC(=O)c2ccc(OC)c([N+](=O)[O-])c2)c2ccccc21 (stereo unspecified)	NOMO-1 viab 119 (no result: Shh pathway inh)
CC1C[C@@]23CC4C(C)(C)[C@@]5(C[C@]4(CN2C1=O)N(C)C3=O)C(=O)Nc1c5ccc2c1C(=O)CC(C)(C)O2 (stereo partly specified)	NOMO-1 viab 118
CC(=O)N1N=C2c3ccccc3CCC2C1c1cccs1 (stereo unspecified)	none (no result: Shh pathway inh)
COc1cc(OC)c(NC(=O)CSc2nnc(-c3ccccc3)n2C)cc1Cl	none (no result: Shh pathway inh)
COc1cc2ccc(=O)oc2cc1OCC=C(C)C	none (no result: MITF inhib, PD-1 reversal, NOMO-1 viab)
Cc1ccccc1-c1nnc(-c2cc(C(C)(C)C)nn2Cc2ccc(F)cc2)o1	none
C[C@H]1CN([C@@H](C)CO)C(=O)Cc2cc(NC(=O)Cc3ccccc3)ccc2O[C@H]1CN(C)Cc1ccc(-c2ccccc2)cc1	NOMO-1 viab 98.9
COc1ccc(S(=O)(=O)Nc2ccc3c(c2)CC(=O)N([C@@H](C)CO)C[C@@H](C)[C@@H](CN(C)Cc2ccc(-c4ccccc4)cc2)O3)cc1	none
COc1ccc(S(=O)(=O)N(C)C[C@@H]2Oc3c(NC(=O)Nc4ccc(C(F)(F)F)cc4)cccc3C(=O)N([C@@H](C)CO)C[C@@H]2C)cc1	NOMO-1 viab 93
CN1CCCC(CC2c3ccccc3Sc3ccccc32)C1 (stereo unspecified)	none (no result: PD-1 reversal)
Cc1ccc(S(=O)(=O)Nc2ccc3c(c2)CC(=O)N([C@H](C)CO)C[C@@H](C)[C@@H](CN(C)CC2CCCCC2)O3)cc1	NOMO-1 viab 97.0
O=C1NC(=S)N(S(=O)(=O)c2cccc3cccnc23)C1Cc1ccccc1 (stereo unspecified)	none (no result: Shh pathway inh)
COc1ccc(CN(C)C[C@H]2Oc3ccc(NC(=O)Nc4cccc5ccccc45)cc3C(=O)N([C@H](C)CO)C[C@@H]2C)cc1	none
C[C@H]1CN([C@@H](C)CO)C(=O)c2cc(NC(=O)NC3CCCCC3)ccc2O[C@@H]1CN(C)Cc1ccc2c(c1)OCO2	none
O=C(CCn1cccc(C(F)(F)F)c1=O)Sc1ccccc1	NOMO-1 viab inconclusive
C[C@H]1CN([C@@H](C)CO)C(=O)c2cccc(NC(=O)C3CCCCC3)c2O[C@H]1CN(C)S(=O)(=O)c1ccc(Cl)cc1	Shh pathway inh 98
N#Cc1c(N)[nH]c(=S)c(C(N)=O)c1-c1cccc(Br)c1	Shh pathway inh 106, NOMO-1 viab inconclusive
C[C@@H]1CCCCO[C@@H](CN(C)Cc2ccc(C(F)(F)F)cc2)[C@@H](C)CN([C@H](C)CO)C(=O)c2cc(NC(=O)c3ccccc3)ccc2O1	NOMO-1 viab 93.0 (no result: Shh pathway inh)
COC(=O)c1c(C(=O)OC)c2n(c1C)CSC2	none
Cc1ccccc1NC(=O)CSc1nc(-c2ccc(Cl)cc2)cc(C(F)(F)F)n1	NOMO-1 viab 95 (no result: PD-1 reversal, Shh pathway inh)
COc1ccc(NC(=O)Nc2cccc3c2O[C@@H](CN(C)S(=O)(=O)c2ccc(OC)cc2)[C@H](C)CN([C@H](C)CO)C3=O)cc1	none
COc1ccc(C=Nc2ccc(Br)cc2)cc1	Shh pathway inh 69
N#C/C(=C\Nc1cc(C(F)(F)F)cc(C(F)(F)F)c1)S(=O)(=O)c1ccccn1	none
C[C@@H]1CN([C@H](C)CO)C(=O)Cc2cc(NS(=O)(=O)c3ccc(Cl)cc3)ccc2O[C@H]1CN(C)CC1CC1	none
O=C(CSc1nnc(-c2ccncc2)n1-c1ccccc1)c1ccc([N+](=O)[O-])cc1	none (no result: Shh pathway inh)
C[C@H]1CN([C@@H](C)CO)C(=O)c2cccc(NC(=O)c3nc4ccccc4s3)c2O[C@@H]1CN(C)Cc1ccc(Cl)c(Cl)c1	NOMO-1 viab 86
C[C@@H]1CN([C@@H](C)CO)C(=O)c2cccc(NC(=O)Nc3ccccc3)c2O[C@H]1CN(C)Cc1ccc(-c2ccccc2)cc1	NOMO-1 viab 93
O=C(NC(=S)NC12CC3CC(CC(C3)C1)C2)c1ccccc1	none
C[C@@H]1CN([C@H](C)CO)C(=O)c2cccc(NC(=O)Nc3ccc(C(F)(F)F)cc3)c2O[C@H]1CN(C)CC1CC1	NOMO-1 viab 84 (no result: PD-1 reversal)
C[C@H](CO)N1C[C@H](C)[C@H](CN(C)S(=O)(=O)c2ccc(Cl)cc2)Oc2ccc(NC(=O)NC3CCCCC3)cc2CC1=O	NOMO-1 viab 119 (no result: PD-1 reversal)
COc1ccccc1C1CCN(Cc2cccc3ccccc23)CC1	NOMO-1 viab 100
CC(=O)Nc1nonc1-c1nc2ccccc2n1Cc1ccccc1Br	NOMO-1 viab 115 (no result: Shh pathway inh)
Cc1ccc(S(=O)(=O)N(C)CC(=O)Nc2ccc3ccccc3c2)cc1	none (no result: Shh pathway inh)
C[C@@H]1CN([C@@H](C)CO)C(=O)c2cccc(NC(=O)c3nc4ccccc4s3)c2O[C@@H]1CN(C)Cc1ccc2c(c1)OCO2	NOMO-1 viab 90
Clc1ccc(-c2cnc3n2CCC3)cc1Cl	NOMO-1 viab 111.7 (no result: Shh pathway inh)
C[C@@H]1CN([C@@H](C)CO)C(=O)c2cc(NC(=O)Nc3cccc4ccccc34)ccc2O[C@@H]1CN(C)Cc1ccc(Oc2ccccc2)cc1	NOMO-1 viab 114.4 (no result: PD-1 reversal, Shh pathway inh)
COc1ccc(S(=O)(=O)Nc2ccc3c(c2)CC(=O)N([C@H](C)CO)C[C@@H](C)[C@H](CN(C)Cc2ccc(-c4ccccc4)cc2)O3)cc1	none
C[C@H](CO)N1C[C@H](C)[C@H](CN(C)Cc2ccc(C(=O)Nc3ccccc3N)cc2)Oc2ccc(NC(=O)c3ccncc3)cc2CC1=O	NOMO-1 viab 128 (no result: Shh pathway inh)
